Source: PubChem BioAssay
697 NFkB inh – inhibitors of PMA/ionomycin-induced NF-kB reporter, 697 cells, primary screen, B-cell NF-kB inhibitor project, cell-based, luminescence, uHTS | 697 B-cell NF-kB luciferase reporter, 16 h | inhibition, % at 4 µM | actives 0.33% (n = 330,000) | AID 435022, 2010; in the data active means inhibition above about 35%
F508del corr – F508del CFTR correction, initial screen, CFBE line, single point | activity (quench increase), % at 7.58 µM | CFBE cells, YFP halide quenching; stimulated with forskolin plus potentiator P3; % fluorescence drop versus neutral controls | actives 0.36% (n = 350,000);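 active means mean added fluorescence quench of at least 8% versus neutral control, with both replicates also reaching 8%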;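 further: cells transiently co-express mutant CFTR-F508del with the halide-sensitive YFP; corrector assay measuring rescue of mutant channel to the surface after 24 h compound exposure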
HIF activator – HIF pathway transcriptional activators, primary screen, cell-based, U2OS HRE-luciferase, luminescence; activation, % at 7.5 µM (by protocol); U2OS HRE-luciferase reporter; normalized: DMSO 0%, desferrioxamine 100%; actives 0.32% (n = 300,000);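 active means mean activation of at least 10% of the iron chelator positive control signal, with at least half of replicates also reaching 10%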
Jurkat NFkB inh – inhibitors of induced NF-kB luciferase reporter, primary screen, TCR NF-kB activation inhibitor project, cell-based, luminescence, uHTS; inhibition, % at 4 µM; Jurkat, PMA/ionomycin-induced NF-kB luciferase reporter; actives 0.53% (n = 330,000); in the data active means inhibition above about 50%
Jurkat NFkB conf – PMA/ionomycin-induced NF-kB reporter inhibitors, Jurkat retest, confirmation, T-cell NF-kB inhibitor project, cell-based, luminescence, single concentration. shares compounds with Jurkat NFkB inh. Jurkat NF-kB luciferase, 16 h. inhibition, % at 4 µM. actives 27% (n = 2,700). AID 435020, 2010;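 active means inhibition reaching about 45% at 4 µM in either replicate, limit read from the data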;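 further: plate controls were PMA/ionomycin stimulated DMSO wells for no effect and unstimulated DMSO wells for full effect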
Starred values were filed as active, the others as inactive; ? = inconclusive; nt = no result shown. The list is not random: actives were taken first. Their share in the collection is about 0.93%.

SMILES	697 NFkB inh	F508del corr	HIF activator	Jurkat NFkB inh	Jurkat NFkB conf
C[C@@H]1CN([C@@H](C)CO)S(=O)(=O)c2ccc(C#CC3CCCC3)cc2O[C@@H]1CN(C)C(=O)c1cccc(F)c1	nt	3.2	nt	nt	nt
COc1ccc(-c2nc(-c3cccc(C)c3)nc(N3CCN(C)CC3)c2C#N)cc1	5.8	nt	0.8	50.6*	8.9
COc1ccc(C2C(C(=O)NCc3ccco3)c3ccccc3C(=O)N2C)cc1 (stereo not drawn)	13.3	3.1	-0.6	-5.5	nt
C[C@@H]1CCCCO[C@H](CN(C)C(=O)NC2CCCCC2)[C@H](C)CN([C@H](C)CO)C(=O)c2cc(NC(=O)Nc3ccc(C(F)(F)F)cc3)ccc2O1	nt	5.7	nt	nt	nt
C/C(=N\NC(=O)c1ccc(OC2OCCOC2Oc2ccc(C(=O)N/N=C(\C)c3ccncc3)cc2)cc1)c1ccncc1 (stereo not drawn)	-46.5	0.5	0.0	51.8*	8.1
CCC(=O)N1[C@H](CO)[C@@H](c2ccccc2)C12CN(Cc1cc(F)ccc1F)C2	nt	1.5	nt	nt	nt
CC[n+]1c(/C=C/N(C)c2ccccc2)oc2ccccc21	16.0	-0.2	-26.3	59.6*	53.8*
O=C(c1ccccc1F)N1C[C@@H]2O[C@H](CNS(=O)(=O)c3ccccc3)CC[C@@H]21	nt	1.8	nt	nt	nt
Cc1[nH]c2ccccc2c1/C=N/NC(=O)c1cc(-c2ccccc2)n[nH]1	5.7	-1.7	-0.5	-1.6	nt
C/C=C/c1ccc2c(c1)O[C@H](CN(C)C(=O)Nc1cccc(F)c1)[C@H](C)CN([C@@H](C)CO)S2(=O)=O	nt	4.4	nt	nt	nt
C[C@@H]1CCCCO[C@H](CN(C)S(=O)(=O)c2cccs2)[C@H](C)CN([C@@H](C)CO)C(=O)c2cc(NC(=O)C3CCCCC3)ccc2O1	nt	1.0	nt	nt	nt
CC(=O)N1CC2(C1)[C@@H](c1ccc(-c3cccc(F)c3)cc1)[C@@H](CO)N2CC1CCOCC1	nt	0.0	nt	nt	nt
NCC[C@H]1CC[C@@H](NC(=O)C2CC2)[C@@H](CO)O1	nt	-1.6	nt	nt	nt
Cc1ccc(Nc2nc(N)nc(CCl)n2)c(C)c1	-151.7	-1.3	1.1	90.4*	4.2
CC(C)C[C@H]1CN([C@@H](CC(C)C)CN2CCCC2CN2C(=S)NC[C@@H]2Cc2ccc(O)cc2)C(=S)N1CCc1ccccc1 (stereo partly drawn)	nt	-0.7	nt	nt	nt
CCN(CC)c1ccc(/C=C/c2ccc3ccc(OC)cc3[n+]2CC)cc1	29.5	3.5	2.9	93.5*	70.0*
O=C(c1ccccc1)n1ccc(-c2cnc(-c3ccccc3)s2)n1	-192.5	nt	0.1	-180.4	-72.8
Fc1ccc2[nH]c3c(N4CCc5ccccc5C4)ncnc3c2c1	30.3	-5.2	1.3	50.1*	62.6*
CCOC(=O)c1sc(NC(=O)c2cccs2)cc1C	-200.8	nt	1.8	-152.4	-104.4
CC(=O)N1CCc2c(sc(NC(=O)C3CC3)c2-c2nc3ccccc3s2)C1	-14.6	-1.0	-0.2	-18.6	nt
C[C@H](CO)N1C[C@H](C)[C@H](CN(C)CC2CC2)Oc2ncc(C#CC3(O)CCCC3)cc2C1=O	nt	-1.5	nt	nt	nt
COc1ccc(S(=O)(=O)N(C)C[C@@H]2Oc3ccc(NC(=O)NC(C)C)cc3CC(=O)N([C@@H](C)CO)C[C@H]2C)cc1	nt	-0.8	nt	nt	nt
COc1ccc(CCNC(=O)CN2C(=O)NC3(CCOc4ccccc43)C2=O)cc1 (stereo not drawn)	10.9	1.1	nt	13.8	nt
CN1C(=O)c2cc(NC(=O)c3ccc(F)c(F)c3)ccc2OC[C@H]2O[C@@H](CC(=O)O)CC[C@H]21	nt	1.8	nt	nt	nt
COc1ccc(C2c3ccc4ccccc4c3Oc3ncn(CCN(C)C)c(=N)c32)cc1 (stereo not drawn)	18.7	-0.9	1.5	51.3*	4.2
SMILES	697 NFkB inh	F508del corr	HIF activator	Jurkat NFkB inh	Jurkat NFkB conf
Cc1ccc(OCC(=O)c2cc(C)n(-c3ccccc3)c2C)c([N+](=O)[O-])n1	12.4	nt	-2.5	76.0*	11.2
CCS(=O)(=O)Nc1ccc2c(c1)C(=O)N(C)C[C@@H](OC)[C@H](C)CN(Cc1ccccn1)[C@H](C)CO2	nt	0.6	nt	nt	nt
COc1ccccc1-c1nc(-c2ccc(Br)cc2)no1	-164.8	nt	1.5	-127.8	nt
CN(C)c1ccc(C(=O)OCC(=O)c2cccs2)cc1	-79.9	nt	0.1	-150.7	-86.7
Oc1ccccc1C1NN=C(c2ccccc2)S1 (stereo not drawn)	-214.1	-1.9	-1.8	-174.8	-121.2
COc1ccc(S(=O)(=O)Nc2ccc3c(c2)CC(=O)N([C@H](C)CO)C[C@@H](C)[C@H](CN(C)Cc2ccc(Cl)c(Cl)c2)O3)cc1	nt	1.2	nt	nt	nt
O=C(C1=C[C@H](C2CC2)C[C@H](OCCCCO)O1)N1CCCC1	nt	-3.7	nt	nt	nt
CN1c2ccc(-c3ccc(F)cc3)cc2[C@@H]2[C@@H](CCN2C(=O)Nc2ccc(F)cc2)[C@@H]1CO	nt	0.0	nt	nt	nt
O=C(Nc1ccc(F)cc1)Nc1ccc2c(c1)CCC2	-42.6	-0.4	3.1	-108.1	nt
C[C@H](NC(=O)C[C@@H]1C[C@@H]2c3cc(NC(=O)C4CCOCC4)ccc3O[C@@H]2[C@H](CO)O1)c1ccccc1	nt	-2.2	nt	nt	nt
COc1ccc2c3c([nH]c2c1)[C@@H](CO)N(C(=O)C1CCCC1)CC31CN(Cc2cccc(F)c2)C1	nt	-0.4	nt	nt	nt
COC(=O)C[C@H]1CC[C@@H]2[C@@H](COc3ccc(NC(=O)Nc4ccc(C)cc4)cc3C(=O)N2C)O1	nt	0.3	nt	nt	nt
CO[C@@H]1CN(C)C(=O)c2cc(NC(=O)NC(C)C)ccc2OC[C@@H](C)N(Cc2ccccn2)C[C@@H]1C	nt	0.0	nt	nt	nt
O=C(c1ccc(F)cc1)N1C[C@@H]2[C@H](c3ccccc31)[C@@H](CO)N2Cc1ccc2c(c1)OCO2	nt	-1.4	nt	nt	nt
COc1ccc(-c2cc(C(=O)NCC(C)C)no2)cc1	-137.9	nt	3.4	-157.2	-90.2
N#Cc1ccc(C(=O)Nc2ccc3ccccc3c2)cc1	-199.6	-1.4	1.7	-176.6	-133.4
NS(=O)(=O)c1ccc(Sc2nc3ccccc3s2)c([N+](=O)[O-])c1	-30.4	3.0	0.1	97.6*	89.0*
CNC[C@@H](Cc1ccccc1)NC[C@@H](CC1CCCCC1)NCCCc1ccccc1	21.7	1.8	-1.0	91.3*	23.5
CO[C@@H]1CN(C)C(=O)c2cc(NC(=O)CC(F)(F)F)ccc2OC[C@H](C)N(C(C)=O)C[C@@H]1C	nt	1.0	nt	nt	nt
O=C(Nc1ccc2c(c1)OCO2)c1ccc(Cl)s1	-87.6	nt	2.5	-154.6	-87.2
COc1ccccc1NC(=O)c1cnc(Nc2ccccc2OC)c2ccccc12	-55.6	?	-0.6	59.4*	41.0
COc1ccccc1-c1ccc2c(c1)[C@H]1[C@H](CCN1S(=O)(=O)c1ccccc1F)[C@H](CO)N2	nt	2.4	nt	nt	nt
C[C@@H]1CN([C@@H](C)CO)C(=O)c2cc(NS(=O)(=O)c3ccc(Cl)cc3)ccc2O[C@@H](C)CCCCO[C@H]1CN(C)S(=O)(=O)c1cccs1	nt	1.2	nt	nt	nt
Cc1ccc2c(c1)Oc1ccc(NC(=O)CCl)cc1C(=O)N2	16.6	nt	-0.3	64.1*	51.1*
N#C/C(=N\Nc1ccccc1[N+](=O)[O-])C(=N)N1CCCCC1	-118.7	-3.2	-1.4	-183.9	-75.1
CCC1CCCCN1CCCNC(=O)C1CCN(Cc2nc(-c3ccc(Cl)cc3)oc2C)CC1 (stereo not drawn)	7.1	nt	-0.4	55.6*	-4.5
C#CC[N+](C)(C)CCCCCCCCCCCC	30.4	nt	-24.4	70.5*	51.9*
